The list is not random: actives were taken first. Their share in the collection is about 9%.
G9a inh – qHTS Assay for Inhibitors of Histone Lysine Methyltransferase G9a; G9a H3K9 monomethylation, AlphaScreen, 2 h; hit rate 8.8% among 350,000; Potency, µM (top dose mostly 102 µM), most hits filed as inhibitors; Histone-lysine N-methyltransferase EHMT2 (Homo sapiens), Q96KQ7; also: nearly all actives have a fitted effect of over 75% in size
Target sequence (Q96KQ7 913-1193 limits assumed): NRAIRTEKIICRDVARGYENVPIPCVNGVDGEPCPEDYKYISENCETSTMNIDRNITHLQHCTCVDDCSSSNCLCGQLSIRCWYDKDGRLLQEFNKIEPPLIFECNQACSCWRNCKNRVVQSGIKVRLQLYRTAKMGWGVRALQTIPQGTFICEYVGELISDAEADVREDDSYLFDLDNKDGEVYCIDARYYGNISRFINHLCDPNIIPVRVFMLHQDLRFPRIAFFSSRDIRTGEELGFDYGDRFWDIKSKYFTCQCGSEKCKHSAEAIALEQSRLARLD
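Compounds were preincubated with 20 nM G9a for 15 min, after which biotinylated H3K9 peptide (500 nM) and SAM (20 uM) started a 2 h room-temperature reaction. Monomethylated product was quantified by antibody-based AlphaScreen chemiluminescence.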
BAZ2B block – qHTS Assay for Inhibitors of BAZ2B; hit rate 4.4% among 360,000; Potency, µM (highest dose often 114 µM), most hits filed as inhibitors; Bromodomain adjacent to zinc finger domain protein 2B (Homo sapiens), Q9UIF8; AID 504333, 2011; AlphaScreen BAZ2B-H3K14Ac peptide displacement; also: nearly all actives have a fitted effect of over 60% in size
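Multi-concentration screen (max 110 uM) measuring displacement of acetylated histone H3 peptide from BAZ2B by AlphaScreen, using 50 nM protein, 50 nM peptide and 10 ug/mL streptavidin donor plus Ni-chelate acceptor beads.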
JMJD2A Tudor – qHTS Assay for Inhibitors of JMJD2A-Tudor Domain; Lysine-specific demethylase 4A (Homo sapiens), O75164; AlphaScreen JMJD2A-Tudor / H3K4me3 peptide binding; Potency, µM (series often up to 114 µM), most hits filed as inhibitors; hit rate 4.4% among 390,000; AID 504339, 2011; also: nearly all actives have a fitted effect of over 50% in size
12-LOX inh – Primary qHTS assay for inhibitors of human arachidonate 12S-lipoxygenase (ALOX12): Round 2; Potency, µM (highest dose often 108 µM), actives largely listed as inhibitors; purified 12hLO, xylenol orange hydroperoxide absorbance; hit rate 1.1% among 580,000
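Hydroperoxide product was detected by ferrous iron/xylenol orange as the 573 to 405 nm absorbance ratio. Arachidonic acid at 40 uM (final) was turned over for 30 min at room temperature by 150 nM human 12hLO, pH 7.0 Hepes buffer, after 15 min compound preincubation.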
PLK1 PBD block – qHTS for Inhibitors of PLK1-PDB (polo-like kinase 1 - polo-box domain): Primary Screen | Serine/threonine-protein kinase PLK1 (Homo sapiens), P53350 | Plk1 PBD binding of FITC phosphopeptide, fluorescence polarization | Potency, µM, most hits filed as inhibitors | hit rate 2.8% among 360,000; also: series mostly up to about 57 µM; nearly all actives have a fitted effect of over 65% in size
HP1b binding inh – HTS for Inhibitors of HP1-beta Chromodomain Interactions with Methylated Histone Tails; Chromobox protein homolog 1 (Homo sapiens), P83916; AlphaScreen HP1-beta / biotin-H3K9me3 peptide binding; Potency, µM (doses to about 114 µM), actives largely listed as inhibitors; hit rate 0.56% among 390,000; AID 540317, 2011; also: nearly all actives have a fitted effect of over 70% in size
Target sequence (P83916 whole entry, looked up): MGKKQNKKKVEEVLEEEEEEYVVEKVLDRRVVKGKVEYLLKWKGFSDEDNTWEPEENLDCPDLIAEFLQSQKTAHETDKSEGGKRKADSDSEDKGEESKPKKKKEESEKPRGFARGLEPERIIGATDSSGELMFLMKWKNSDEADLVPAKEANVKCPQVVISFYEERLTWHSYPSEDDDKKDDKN
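Compound inhibition of the preformed complex between 50 nM HP1-beta and 50 nM biotinylated H3K9me3 peptide was read by AlphaScreen. Buffer was PBS pH 7.4 with 0.01% Tween-20. Incubations ran 30 min at room temperature, with 10 ug/mL donor/acceptor beads.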
Hits are given with their value; . = inactive; ? = inconclusive; / = no result shown; [ ] = remark or other dose. Calls follow the shape of the dose curve; as a rule, active = well fitted curve in the direction sought with a large enough effect; inconclusive = small, poorly fitted or top-dose-only effect, or another doubt; inactive = no such curve, though single readings can be large; an effect the other way counts as inactive or inconclusive.

SMILES	G9a inh	BAZ2B block	JMJD2A Tudor	12-LOX inh	PLK1 PBD block	HP1b binding inh
Cc1ccccc1Nc1cc(C(=O)NC2CCCC2)c2ccccc2n1	.	/	.	.	/	.
CC/C=C\CCOC(C)OCC (stereo not given)	/	/	/	.	/	/
CCN1c2ccccc2NC2C1C(C(C)=O)C(=O)N2c1ccc(Cl)cc1 (stereo not given)	45µM	?	?	?	.	.
Cc1ccc(NC(=O)C(C)SCc2nc3sc(C)c(C)c3c(=O)[nH]2)nc1 (stereo not given)	14µM	.	.	.	.	.
CCOC(=O)c1c(-c2ccc(C)o2)csc1NC(=S)NC(=O)c1ccc(F)cc1	.	.	.	?	.	.
Cc1ccc(C(C)C)c(OCCN2CCc3ccccc3C2)c1	.[0.501 µM]	.	.	.	.	.
Nc1c(C(=O)O)ccc2c1C(=O)c1ccccc1C2=O	35.5µM	35.5µM	?	.	.	?
O=C(O)CC1C(=O)NCCN1CCCc1ccccc1 (stereo not given)	28µM	.	.	.	.	.
COc1cc(-c2nc(Cc3c(F)cccc3Cl)no2)cc(OC)c1OC	?	50µM	.	.	.	.
O=[N+]([O-])c1cccc(-c2cc3ccccc3[nH]2)c1	.	.	.	.	.	.
CN(C)c1ccc(N=Cc2ccco2)cc1	10µM	.	28µM	/	.	16µM
O=C(CN1C(=O)NC2(CCS(=O)(=O)CC2)C1=O)Nc1cccc(F)c1	/	/	/	.	/	/
NS(=O)(=O)c1ccc(-n2ncc3c(=O)[nH]c(SCC(=O)Nc4nccs4)nc32)cc1	45µM	.	.	?	.	.
COc1cc([N+](=O)[O-])c(N2CCOCC2)c([N+](=O)[O-])c1OC	?	?	.	.	.	.
CCOC(=O)N1CCc2c(sc3c2c(=O)n(-c2ccc(CC)cc2)c(=O)n3Cc2cccc(OC)c2)C1	.	.	.	.	/	.
Cc1cc(C)n2c(Nc3ccc4c(c3)OCCO4)c(C3CC3)nc2n1	/	/	/	.	.	/
COc1ccc(NC(=O)c2c(NC(=O)CNCC(C)C)sc3c2CCC3)c(OC)c1	/	.	.	.	.	.
O=C(CNCC1CCCCC1)Nc1ccc(OC(F)(F)F)cc1	8.9µM	50µM	3.5µM	.	.	.
CC(C)c1ccc(Nc2n[nH]c(C(O)c3ccccc3)n2)cc1 (stereo not given)	/	/	/	.	/	/
O=C(CC(C(=O)O)N1CCOCC1)Nc1ccc(Cl)cc1 (stereo not given)	?	.	45µM	.	.	.
O=C(c1ccc(-n2ccnc2)cc1)N1CCCC(CO)(Cc2cccc(Cl)c2)C1 (stereo not given)	.	.	.	.	.	.
COc1ccccc1OCCn1ccnc1	/	?	3.5µM	?	.	?
O=C(Nc1nnc(SCc2cccnc2)s1)C1CC(=O)N(c2ccc(F)cc2)C1 (stereo not given)	40µM	.	.	?	.	.
O=C/C(=C\Nc1ccc(S(=O)(=O)CCO)cc1)c1nc2cc(Cl)ccc2o1	50µM	.	.	.	.	.
Cc1cc(SCC(=O)Nc2ccc(O)cc2)n2ncc(-c3ccccc3)c2n1	.	.	.	.	.	.
SMILES	G9a inh	BAZ2B block	JMJD2A Tudor	12-LOX inh	PLK1 PBD block	HP1b binding inh
O=C(NNC(=S)NC(=O)c1ccccc1)c1ccc(O)cc1	13µM	.	.	?	?	.
CCc1nc(SCC(=O)N2CCN(c3ccccc3)CC2)c2c(=O)n(C)c(=O)n(C)c2n1	/	.	/	/	/	/
CCCCOC(=O)CCc1nc2ccccc2[nH]1	?	?	.	.	.	.
O=C(OCCN1CCCCC1)c1ccc(O)cc1	.	.	.	.	.	.
CCN1C(=O)C(NC(C)=O)c2cc(Br)ccc21 (stereo not given)	.	.	.	?	.	.
Cc1ccccc1C(=O)Nc1nnc2n1CCS2	8.91µM	?	?	.	/	.
Cn1c(=NC(=O)CN2C(=O)C3CC=CCC3C2=O)sc2ccccc21 (stereo not given)	.	/	.	?	.	.

Screening results from PubChem BioAssay.
